PubChem BioAssay (NCATS)
Results filed as inconclusive are left out. Activity calls are given as the source filed them. Calls follow the shape of the dose curve; as a rule, active = well fitted inhibition curve with a large enough effect; inconclusive = small, poorly fitted or top-dose-only effect; inactive = flat fitted curve, though single readings scatter.

What follows are compounds tested against Glutathione peroxidase 1 (Homo sapiens) (UniProt P07203) (assay: Primary qHTS Assay for Inhibitors of Recombinant Selenoprotein Glutathione Peroxidase 1 (GPX1) (AID 1845191; also: nearly all actives have a fitted effect of over 65% in size)). Conditions: recombinant GPX1, GR-coupled NADPH fluorescence, 15 min; series mostly up to 27.7 µM; activity, negative = inhibition: at the top concentration.
Sequence of Glutathione peroxidase 1 (Homo sapiens) (P07203 whole entry, looked up): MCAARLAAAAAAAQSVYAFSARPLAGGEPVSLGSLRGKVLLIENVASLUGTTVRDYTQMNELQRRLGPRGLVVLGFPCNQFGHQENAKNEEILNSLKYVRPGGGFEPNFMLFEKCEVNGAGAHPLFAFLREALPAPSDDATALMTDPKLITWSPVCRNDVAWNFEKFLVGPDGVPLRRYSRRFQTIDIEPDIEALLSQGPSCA
Outline: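 10 nM GPX1 + cpd, 30 min RT; start w/ 1 mM GSH, 0.5 mM cumene hydroperoxide, 0.5 mM NADPH, 100 nM GR, 0.01% BSA; buffer 50 mM Tris-HCl pH 7.5, 2 mM EDTA, 150 mM NaCl; Fl 340/450, 0 & 15 min.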
% is scaled to controls: 0 for no effect and ±100 for the full control effect.

| SMILES | outcome | activity, negative = inhibition |
| --- | --- | --- |
| CC1=CC2=C(C)C(=O)[C@](C)(O)[C@H](O)C2=CO1 | inactive [at 48.8 µM] |  |
| CC1(C)C2CC[C@@]34CC(CC[C@H]3[C@]2(C)CC[C@@H]1O[C@@H]1O[C@H](CO)[C@@H](O)[C@H](O)[C@H]1O)[C@](C)(O)C4 (stereo partly specified) |  | -7.23% (inactive) |
| COc1ccc2c(c1)N1C(=O)C[C@@]34C=CC[N@+]5([O-])CC[C@H]2[C@H](CC3)[C@@]145 |  | -5.27% (inactive) |
| COc1cncc(C#Cc2ccccn2)c1 |  | 4.6% [at 48.8 µM] (inactive) |
| CC1(C)CC[C@]2(C(=O)O[C@@H]3O[C@H](CO)[C@@H](O)[C@H](O)[C@H]3O)CC[C@]3(C)C(=CCC4[C@@]5(C)CC[C@H](O[C@H]6O[C@H](CO)[C@@H](O)[C@H](O[C@@H]7O[C@H](CO)[C@@H](O)[C@H](O)[C@H]7O)[C@H]6O)C(C)(C)C5CC[C@]43C)[C@@H]2C1 (stereo partly specified) | inactive [at 15.3 µM] |  |
| CC1OC(OC2C(OC(=O)[C@]34CCC(C)(C)C[C@H]3C3=CCC5[C@@]6(C)CC[C@H](OC7OC(C(=O)O)C(O)C(O)C7O)C(C)(C)C6CC[C@@]5(C)[C@]3(C)CC4O)OC(CO)C2O)C(O)C(O)C1OC1OCC(O)C(O)C1O (stereo partly specified) |  | -14.3% [at 15.3 µM] (inactive) |
| N#CN1CCC[C@@H](n2nc(-c3ccc(Oc4ccc(F)cc4F)cc3)c(C(N)=O)c2N)C1 | inactive [at 48.8 µM] |  |
| O=C(Nc1ccccc1)Nc1ccc(-c2ccc(C(=O)C3CCCC3C(=O)O)cc2)cc1 (stereo unspecified) |  | -22.3% [at 48.8 µM] (inactive) |
| C/C=C/C=C/C=C/C(=O)O[C@@H]1[C@@H](OC)C2=C(C(=O)N(C(CCC(=O)O)C(=O)O)C2)[C@@]2(C)CCCC(C)(C)[C@H]12 (stereo partly specified) |  | -6.53% (inactive) |
| N=C(N)c1ccc2nc(-c3cc(CC(=O)NC(CC(=O)O)C(=O)O)cc(-c4cc(S(N)(=O)=O)ccc4O)c3O)[nH]c2c1 (stereo unspecified) |  | 4% [at 48.8 µM] (inactive) |
| COc1ccccc1N1CCN(CCCCNC(=O)c2ccc(-c3cscn3)cc2)CC1 |  | -7.24% [at 48.8 µM] (inactive) |
| COc1cc(C(CO)C(OC2OC(CO)C(O)C(O)C2O)c2ccc(O)c(OC)c2)ccc1O (stereo unspecified) |  | 1.45% (inactive) |
| CC1=C2CC(O)(C(C)(C)O)C(O[C@@H]3O[C@H](CO)[C@@H](O)[C@H](O)[C@H]3O)CC(C)C2CC1=O (stereo partly specified) |  | -4.72% (inactive) |
| CC(O)/C=C/C1(O)C(C)C(O)C(O[C@@H]2O[C@H](CO)[C@@H](O)[C@H](O)[C@H]2O)CC1(C)C (stereo partly specified) |  | -4.83% (inactive) |
| CC(C)c1cc2c(c(O)c1O)[C@@]13CCCC(C)(C)C1[C@@H](O)[C@@H]2OC3=O (stereo partly specified) |  | -21.2% (inactive) |
| COc1ccc(/C=C/C(N)=O)cc1OC |  | -13.1% [at 48.8 µM] (inactive) |

| SMILES | outcome | activity, negative = inhibition |
| --- | --- | --- |
| C[C@@H]1C[C@@H](O)[C@@]23CO[C@]2(CO)CCC[C@@H]3[C@@]12C[C@@H](c1ccoc1)OC2=O | inactive |  |
| COc1cc(C(=O)OC[C@@]2(O)CO[C@@H](O[C@H]3[C@H](Oc4ccc(O)cc4)O[C@H](CO)[C@@H](O)[C@@H]3O)[C@@H]2O)cc(OC)c1O | inactive [at 15.3 µM] |  |
| O=C(/C=C/c1ccc(O)c(O)c1)O[C@H]1[C@@H]2C=CO[C@@H](O[C@@H]3O[C@H](CO)[C@@H](O)[C@H](O)[C@H]3O)[C@@H]2[C@@]2(CO)O[C@@H]12 |  | -17.4% (inactive) |
| COC(=O)C1=COC(OC2OC(CO)C(O)C(O)C2O)C2C(C)C(OC(C)=O)C(OC(=O)c3ccccc3)C12 (stereo unspecified) |  | -10.5% (inactive) |
| C=C1CCC2[C@@](C)(C(=O)O)CCC[C@@]2(C)[C@@H]1CCc1ccoc1 (stereo partly specified) |  | -8.6% (inactive) |
| Cc1cc(CNC(=O)c2cc(C(=O)NCc3ccc(F)c(C)c3)ncn2)ccc1F | inactive [at 48.8 µM] |  |
| COc1ccc(OC)c(C2C(C#N)=C(N)Oc3n[nH]c(-c4ccc5ccccc5c4)c32)c1 (stereo unspecified) | inactive [at 48.8 µM] |  |
| CC(=O)OC1CCC2(C)C(CCC3(C)C2CC=C2C4CC(C)(C)CCC4(C)CCC23C)C1(C)C(=O)O (stereo unspecified) |  | -28.2% (inactive) |
| N#Cc1cccc(-c2nc(-c3cccnc3)no2)c1 | inactive |  |
| COC(=O)C(Cc1ccccc1)NC(=O)c1ccccc1 (stereo unspecified) |  | 3.9% [at 48.8 µM] (inactive) |
| C[C@@H]1C(=O)O[C@H]2[C@H]1CC[C@@]1(C)C(=O)C=C[C@@](C)(O)[C@H]21 |  | -1.96% [at 48.8 µM] (inactive) |
| O=C(Cc1ccccc1)OC[C@H]1O[C@H](O[C@H]2O[C@H](CO)[C@@H](O)[C@H](O)[C@H]2O)[C@H](O)[C@@H](O)[C@@H]1O |  | -9.61% (inactive) |
| C=CC(C)(CC/C=C(\C)C(=O)OC)OC1OC(COC(=O)CC(C)(O)CC(=O)O)C(O)C(O)C1O (stereo unspecified) | inactive |  |
| OC[C@H]1O[C@@H](OCc2ccccc2)[C@H](O[C@@H]2OC[C@@H](O)[C@H](O)[C@H]2O)[C@@H](O)[C@@H]1O |  | 1.2% (inactive) |
| CCOC(=O)COc1ccc2c(c1)C[C@@H](NC[C@H](O)c1cccc(Cl)c1)CC2 |  | -8.87% [at 48.8 µM] (inactive) |
